# Among all 340,000 compounds or so, about 3,400 (1%) were called active. The sample holds actives, similar compounds and a random draw of the others, so the mix is not that of the screen. A number with no mark means an inactive call.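 Rule for the calls: active = inhibition above the mean over all tested compounds plus 3 SD (cut at about 4.2% in these data); inactive = the rest.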
# Target: Nuclear receptor subfamily 0 group B member 1 (Homo sapiens) (UniProt P51843)
# Assay: DAX1 (NR0B1) inhibitors, primary screen, cell-based, HEK293, Gal4-DAX1, luciferase luminescence (AID 504766);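 note: 0% = DAX1-transfected cells with DMSO and 100% = empty-vector control cells with DMSO; inhibition shows as a rise in luminescence from relieved DAX1 repression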
# Settings: HEK293 Gal4-DAX1 luciferase reporter, at 6.75 µM, stronger effect = higher value
# Nuclear receptor subfamily 0 group B member 1 (Homo sapiens), sequence (P51843 207-470 limits assumed): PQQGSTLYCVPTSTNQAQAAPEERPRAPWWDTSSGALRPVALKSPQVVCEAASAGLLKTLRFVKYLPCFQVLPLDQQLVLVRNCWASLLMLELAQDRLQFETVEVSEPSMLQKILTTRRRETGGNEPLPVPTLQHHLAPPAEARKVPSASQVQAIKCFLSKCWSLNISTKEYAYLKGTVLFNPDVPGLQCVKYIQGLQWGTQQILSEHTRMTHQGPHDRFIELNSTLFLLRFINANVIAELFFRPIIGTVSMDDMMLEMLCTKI
row,Structure (SMILES),inhibition
1,CN1CCc2cc3c(cc2[C@H]1[C@@H]1OC(=O)c2c1ccc1c2OCO1)OCO3,1.17%
2,CCC(=NCc1ccco1)c1c(O)n(Cc2ccccc2)c(=O)[nH]c1=O,-0.6%
3,CC(=O)OC1C2(CC3N4C(=O)C5(CO)SSC4(CC31O)C(=O)N5C)OC(C)C(C)(C)C2=O (stereo not given),-6.61%
4,O=C(c1cc(-c2ccncc2)nc2ccccc12)N1CCC2(CC1)OCCO2,1.03%
5,CNCC(O)c1cc(F)c(OCc2ccccc2)c(OCc2ccccc2)c1F (stereo not given),-0.1%
6,O=C(c1ccccc1[N+](=O)[O-])N1CCC2(CC1)OCCO2,5.98% (active)
7,C=Cn1ccnc1P(=S)(c1cc(N(CC)CC)ns1)c1nccn1C=C,0.78%
8,Fc1ccc(C2N3CCCN23)cc1 (stereo not given),6.8% (active)
9,Cc1cccc(NC(=O)N2CC3CC(C2)c2cccc(=O)n2C3)c1 (stereo not given),-0.11%
10,CN(C)c1nc(N(C)C)nc(N(C#N)CCCl)n1,-0.78%
11,Cc1nc2ccccn2c1P(=S)(N1CCCCC1)N1CCCCC1,-0.88%
12,COc1cc2nc(N3CCN(C(=O)[C@@H]4CCCO4)CC3)nc(N)c2cc1OC,-1.49%
13,CC(=CCOc1ccc2ccc(=O)oc2c1)C1=CC(=O)C(C)(C)O1,-1.41%
14,CC/C(=N\NC(=O)c1ccccc1O)c1c(O)n(Cc2ccccc2)c(=O)[nH]c1=O,4.6% (active)
15,COC(=O)C1=C(c2ccc3ccccc3c2)C[C@@H]2CC[C@H]1N2C(=O)NCCO,-0.02%
16,CN(C)CC1CCCCC1OC(=O)c1ccc(Cl)c(Cl)c1 (stereo not given),1.17%
17,COC(=O)C1=C(c2ccc(F)cc2F)C[C@@H]2CC[C@H]1N2C(=O)NC1CC1,1.3%
18,COC(=O)C1=C(c2cccc(OCc3ccccc3)c2)C[C@@H]2CC[C@H]1N2C(=O)NCc1ccc(Br)cc1,-1.05%
19,O=C(c1cc(S(=O)(=O)N2CCOCC2)ccc1F)N1CCC2(CC1)OCCO2,0.34%
20,O=C(CCC(=O)N1C[C@H]2C[C@@H](C1)c1cccc(=O)n1C2)NCc1ccccc1C(F)(F)F,0.36%
21,CC(C(=O)Nc1ccc(Cl)cc1Cl)N1CC=C(c2ccccc2)CC1 (stereo not given),0.95%
22,COc1ccc(-c2nn(CCC#N)cc2C(=O)O)cc1,0.78%
23,O=C(NCC1=C(c2ccc3ccccc3c2)C[C@@H]2CC[C@H]1N2Cc1ccco1)c1cccs1,0.9%
24,O=C1NC(=O)C(CCOc2ccccc2)(CCc2ccccc2)C(=O)N1,-0.23%
25,CCC(C)n1c(O)c(/C=N/Nc2nc3c(c(=O)n(C)c(=O)n3C)n2C)c(=O)[nH]c1=S (stereo not given),4.71% (active)
26,Cc1ccc(OC(=O)N(C)C[C@@H]2OCc3cnnn3CCCC(=O)N([C@H](C)CO)C[C@@H]2C)cc1,1.2%
27,C[C@]12CC[C@H](O)CC1=C([N+](=O)[O-])CC1C2CC[C@@]2(C)C1CC[C@@H]2O (stereo not given in full),0.51%
28,N=c1ccccn1Cc1ccccc1,4.71% (active)
29,O=C(N/N=C/c1c(O)n(Cc2ccccc2)c(=O)[nH]c1=O)c1ccccc1,0.57%
30,CC1C(=O)OC2CCN3CC=C(COC(=O)C(C)(O)C1(C)O)C23 (stereo not given),6.45% (active)
